RE007 growth inh = less growth of the S. pombe RE007 Vpr strain; Potency, µM (series often up to 92.2 µM), inactives show at the highest dose activity change, negative = less growth, actives largely listed as inhibitors; S. pombe RE007 Vpr strain, BacTiter-Glo ATP luminescence, 24 h; hit rate 0.21% among 360,000; active means well fitted falling curve with a large enough effect; inconclusive means small, poorly fitted or top-dose-only effect; inactive means no such curve, though single readings can be large or run the other way; further: on the % scale 0 is the no-effect control and ±100 the full control effect; nearly all actives have a fitted effect of over 50% in size
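Fission yeast strain RE007, carrying one chromosomally integrated HIV-1 vpr copy, was seeded at OD 0.01 in PMG+AL medium with 23 nL pinned compound. After 24 h at 30 °C and 99% humidity, viability was read by BacTiter-Glo luminescence.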
NS1 inh = influenza NS1 inhibition; Potency, µM (doses to about 46.1 µM), for inactives: at the top dose activity, positive = more growth; hit rate 0.4% among 270,000; AID 2326; calls by dose curve; further: actives are rising curves; nearly all actives have a fitted effect of over 50% in size
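A cell-based growth assay was used: compounds that relieve NS1-induced slow growth of budding yeast raise OD600. Assay medium was yeast nitrogen base with ammonium sulphate and -URA supplement, pH 6.0, with 2% galactose.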
Tb PYK inh = blocks Trypanosoma brucei pyruvate kinase | Q57TT1 | TbPYK enzyme, Kinase-Glo Plus ATP luminescence, 45 min | Potency, µM (doses to about 76.8 µM), without a hit: at the highest dose activity, negative = inhibition, most hits filed as inhibitors | hit rate 0.12% among 410,000 | AID 624173; further: on the % scale 0 is the no-effect control and ±100 the full control effect; nearly all actives have a fitted effect of over 50% in size
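Assay buffer: 50 mM TEA pH 7.2, 100 mM KCl, 10 mM MgCl2, 0.05% BSA, 0.01% Tween-20. Pyruvate kinase from T. brucei plus substrate met compound, then ADP (130 uM final). Luminescence was read post 45 min RT.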
Sm TGR block = blocks Schistosoma mansoni thioredoxin glutathione reductase; AID 485364; purified TGR, DTNB reduction, TNB absorbance 405 nm; Q962Y6; Potency, µM (top dose mostly 114 µM), inactives show at the highest dose activity change, negative = inhibition, usual class: inhibitors; hit rate 3% among 360,000; further: on the % scale 0 is the no-effect control and ±100 the full control effect; nearly all actives have a fitted effect of over 60% in size
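Kinetic colorimetric format: TGR-catalysed, NADPH-driven DTNB reduction monitored via TNB absorbance. Enzyme dispensed at 20 nM; compound exposure 15 min at room temperature before reaction start.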
LmPK inh = inhibitors of Leishmania mexicana pyruvate kinase; purified LmPK, Kinase-Glo ATP luminescence, 1 h; hit rate 0.37% among 290,000; Potency, µM (titrated, usually from 57.5 µM), for inactives: at the highest dose activity change, negative = inhibition, actives largely listed as inhibitors; AID 1721; further: on the % scale 0 is the no-effect control and ±100 the full control effect
Target sequence (Q27686 whole entry, looked up): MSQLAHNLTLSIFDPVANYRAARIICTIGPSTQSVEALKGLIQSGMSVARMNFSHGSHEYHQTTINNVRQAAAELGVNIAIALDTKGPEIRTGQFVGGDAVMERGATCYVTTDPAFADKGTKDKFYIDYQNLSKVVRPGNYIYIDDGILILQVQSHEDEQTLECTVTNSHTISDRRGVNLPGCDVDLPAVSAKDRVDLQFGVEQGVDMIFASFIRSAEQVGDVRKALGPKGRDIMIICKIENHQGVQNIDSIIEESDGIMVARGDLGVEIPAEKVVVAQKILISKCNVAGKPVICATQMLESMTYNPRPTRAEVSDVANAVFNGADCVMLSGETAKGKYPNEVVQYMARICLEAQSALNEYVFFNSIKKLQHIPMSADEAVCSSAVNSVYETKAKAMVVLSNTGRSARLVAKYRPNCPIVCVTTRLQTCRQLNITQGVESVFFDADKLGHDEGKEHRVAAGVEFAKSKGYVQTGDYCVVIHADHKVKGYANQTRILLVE
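Screened at intermediate enzyme activity to detect both inhibitors and activators: LmPK at 0.1 nM, with a 0.5 nM enzyme column as activation reference. PEP 0.5 mM, ADP 0.1 mM; ATP detected by luminescence after 1 h.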
SARS PLP yeast = blocks SARS-CoV papain-like protease in a yeast assay; S. cerevisiae expressing SARS-CoV PLpro, growth rescue; Potency, µM (top dose mostly 32.9 µM), for the others: at the top dose activity, positive = growth rescue, most hits filed as activators; hit rate 0.19% among 330,000; calls by dose curve; further: 0% is about no effect; nearly all actives have a fitted effect of over 55% in size
An asterisk follows results filed as active; [ ] = remark or other dose. Sampled rows, rich in hits. Any-hit rate of the full collection: about 3.3%. Unless noted, the call rests on the fitted dose curve; in most records, active means well fitted curve in the direction sought with a large enough effect; inconclusive means small, poorly fitted or top-dose-only effect, or another doubt; inactive means no such curve, though single readings can be large; an effect the other way counts as inactive or inconclusive. Potency means the concentration at half of the fitted maximal effect.

For Cc1ccc(C(=O)N[C@@H](C)CN2C3=NC[C@H](C(C)C)N3C[C@H]2Cc2ccc(O)cc2)cc1Br the results were RE007 growth inh -27.9%, NS1 inh -6.2%, Tb PYK inh -16.6%, Sm TGR block 8.91µM*, LmPK inh -9.1% and SARS PLP yeast 16.3%.
CCCCC(O)(CCN1CCOCC1)c1ccc(Cl)cc1 (stereo unspecified) was read as RE007 growth inh 11.6%, NS1 inh -16.2%, Tb PYK inh 7.2%, Sm TGR block 35.5µM*, LmPK inh 0.6% and SARS PLP yeast 21.6%.
Screening Nc1nc(-c2cccs2)c(CC(=O)O)s1 returned RE007 growth inh 2.6%, Tb PYK inh -13.8%, Sm TGR block 39.8µM*, LmPK inh 0.2% and SARS PLP yeast 0.1%.
`CCCCC1C(=O)N(c2ccccc2)N(c2ccc(O)cc2)C1=O` (stereo unspecified) gave RE007 growth inh 3.4%[18.4 µM], Tb PYK inh inconclusive and Sm TGR block 10µM*.
For O=C(c1ccco1)N1CCN(C(=O)c2ccco2)CC1 the results were RE007 growth inh 5.0% and Tb PYK inh 3.8%.
For OC[C@H](CCc1c[nH]c2ccccc12)c1c[nH]c2ccccc12 the results were NS1 inh 29.1%.
Screening Cc1cccc(N2C(=O)NC(=O)/C(=C/c3ccc([N+](=O)[O-])o3)C2=O)c1 returned NS1 inh 27.1%, Tb PYK inh inconclusive, Sm TGR block 8.91µM*, LmPK inh -10.2% and SARS PLP yeast inconclusive.
For COc1ccccc1CNC(=O)c1cc(-c2ccccc2)nn1CC1CC(c2cccnc2)=NO1 (stereo unspecified) the results were RE007 growth inh 13.1% and Tb PYK inh -2.6%.
`CCc1ccc(CNC(=O)c2ccc(CSc3nc4ccncc4n3Cc3ccccc3)cc2)cc1` gave Tb PYK inh 4.2% and Sm TGR block -3.3%.
For Cc1coc2c1C(=O)C(=O)c1c-2ccc2c(C)cccc12 the results were RE007 growth inh -13.8%, NS1 inh -75.6%, Tb PYK inh -18.2%, Sm TGR block 8.91µM*, LmPK inh -2.4% and SARS PLP yeast -4.7%.
COc1cccc(/C=C2\CCc3ccccc3C2=O)c1 was read as NS1 inh -57.8%, Tb PYK inh inconclusive, Sm TGR block 1.4%, LmPK inh 15.8µM* and SARS PLP yeast -5.2%.
Screening COc1ccc(-c2noc(CN3CCCC(OCc4ccccn4)C3)n2)cc1 (stereo unspecified) returned RE007 growth inh -9.5%, NS1 inh -8.0%, Tb PYK inh -10.4%, Sm TGR block 35.5µM*, LmPK inh 3.6% and SARS PLP yeast -0.7%.
O=C(/C=C/c1ccccc1)Nc1cc(NC(=O)/C=C/c2ccccc2)cc(C(=O)O)c1 was read as RE007 growth inh -17.6%, NS1 inh inconclusive, Tb PYK inh -26.6%, Sm TGR block 39.8µM*, LmPK inh 1.9% and SARS PLP yeast -0.4%.
`Cc1occc1C(=O)NCCCCNC(=O)c1ccoc1C` gave RE007 growth inh 19.7%, NS1 inh 10.1%, Tb PYK inh 9.7%, Sm TGR block -14.7%, LmPK inh 2.4% and SARS PLP yeast -6.0%.
Screening CC(c1ccccc1)n1c(-c2ccccc2F)n[nH]c1=S (stereo unspecified) returned RE007 growth inh 5.1%, NS1 inh 6.5%, Tb PYK inh inconclusive, Sm TGR block -14.9%, LmPK inh inconclusive and SARS PLP yeast 17.3%.
Screening O=C1NCCN(Cc2ccc(F)cc2)C1CC(=O)N1CC=C(c2ccccc2)CC1 (stereo unspecified) returned RE007 growth inh 10.8%, NS1 inh -0.8%, Tb PYK inh -0.3%, Sm TGR block 35.5µM*, LmPK inh 0.8% and SARS PLP yeast 2.1%.
For CC(C)CC(=O)/C(=C/c1ccc(N(C)C)cc1)n1cncn1 the results were RE007 growth inh -3.7%, NS1 inh 1.5%, Tb PYK inh -13.7%, Sm TGR block 3.9%, LmPK inh 5.2% and SARS PLP yeast -0.2%.

Source: PubChem BioAssay (National Center for Advancing Translational Sciences (NCATS))
